The results in this text go back to PubChem BioAssay (EPA / NIEHS).

Calls of active or inactive are those of the source. The calls were made as follows: active = hit-call score of the fitted dose curve at least 0.9, where 1 is the maximum; inactive = score below 0.9.

Test [1] can be described thus: ATG_CMV_CIS: Attagene CIS-FACTORIAL HepG2 Assay for human CMV (Internal Marker) (AID 2282928).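 Also: endpoint acts as a background internal control marker rather than a target.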 The conditions noted are these: HepG2 CMV promoter reporter, transcription factor profiling; actives raise or lower the signal. The essentials:
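Endogenous transcription factor activity read in HepG2 via transfected cis-promoter reporter units. After 24 h dosing, reporter mRNA measured by RT-PCR/capillary electrophoresis; gain or loss of signal fit relative to DMSO.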

The nature of test [2]: ATG_DR4_LXR_CIS: Attagene CIS-FACTORIAL HepG2 Assay for human Liver X Receptor (LXR), DR4 submotif (AID 2282929). The conditions noted are these: HepG2 Attagene DR4 cis-reporter, mRNA transcription; actives raise or lower the signal. The essentials: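 After transient transfection with multiplexed cis-promoter reporter units, HepG2 cells received test chemicals for 24 h. Reporter mRNA induction, detected by fluorescence after RT-PCR and capillary electrophoresis, was scored relative to DMSO.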

Test [3] can be described thus: ATG_AP_2_CIS: Attagene CIS-FACTORIAL HepG2 Assay for human Activator Protein 2 (AP-2) (AID 2282932). The conditions noted are these: HepG2 AP-2 cis-reporter, Attagene transcription factor profiling; actives raise or lower the signal. The essentials: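 HepG2, transient MRTU transfection, cis-regulated reporters; 24 h compound exposure; RNA isolated, RT-PCR, 6-FAM labelling, HpaI digest, CE fluorescence. DMSO = negative control/baseline, bidirectional fit.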

The target in test [4] is Transcription factor E2F1 (Homo sapiens) (UniProt Q01094). Description: ATG_E2F_CIS: Attagene CIS-FACTORIAL HepG2 Assay for human E2F Transcription Factor 1 (AID 2282935). The following applies: HepG2 Attagene cis-reporter, E2F reporter RNA transcripts; actives raise or lower the signal. The method, boiled down: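 Cis-element reporter mRNA induction in transiently transfected HepG2, 24 h exposure. Activity fitted in both directions relative to DMSO negative control.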

Test [5] can be described thus: ATG_M_61_CIS: Attagene CIS-FACTORIAL HepG2 Assay for M61 Transcription Factor (Internal Marker) (AID 2282937). The following applies: HepG2 Attagene CIS-FACTORIAL M61 internal marker reporter; actives raise or lower the signal. The method, boiled down: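 Using transiently transfected HepG2 liver cells, reporter transcript levels were assessed 24 h post-dosing by RT-PCR and capillary electrophoresis. Changes in either direction were fitted relative to DMSO controls.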

Test [6] in a line: ATG_EGR_CIS: Attagene CIS-FACTORIAL HepG2 Assay for human Early Growth Response 1 (EGR1) (AID 2282938). The following applies: HepG2 Attagene CIS-FACTORIAL EGR reporter mRNA; actives raise or lower the signal. The essentials:
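Fluorescent capillary-electrophoresis signal of reporter cDNA fragments serves as read-out. HepG2 cells bear transiently transfected cis-promoter reporter units and are exposed 24 h; gain- or loss-of-signal is fitted against DMSO.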

Test [7] can be described thus: ATG_Ets_CIS: Attagene CIS-FACTORIAL HepG2 Assay for human Erythroblast Transformation Specific (ETS) (AID 2282941). The conditions noted are these: HepG2 ETS cis-reporter transcription, actives raise or lower the signal. The method, boiled down: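 Steps: transfect HepG2 with multiple reporter units; treat compound 24 h; isolate RNA, DNase-treat, reverse-transcribe; PCR-amplify, label with 6-FAM, digest with HpaI; separate by capillary electrophoresis. Activity fitted both directions versus DMSO.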

Test [8] has as its target Hepatocyte nuclear factor 3-beta (Homo sapiens) (UniProt Q9Y261). Description: ATG_FoxA2_CIS: Attagene CIS-FACTORIAL HepG2 Assay for human Forkhead box A2 (FOXA2) (AID 2282942). The conditions noted are these: HepG2 cis-reporter transcription factor activity, 24 h; actives raise or lower the signal. The method, boiled down: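 Fluorescence signal of reporter cDNA fragments, separated by capillary electrophoresis, reflects endogenous transcription factor activity in transfected HepG2 after 24 h. Both increases and decreases fitted against DMSO.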

Test [9] in a line: ATG_FoxO_CIS: Attagene CIS-FACTORIAL HepG2 Assay for human Forkhead box O (FoxO) (AID 2282943). The following applies: HepG2 Attagene cis-reporter, FoxO element, mRNA; actives raise or lower the signal. The essentials: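 Human hepatoma HepG2 cells carry transiently introduced reporter transcription units controlled by cis promoter elements. Chemical treatment lasted 24 h, and mRNA signal was compared with DMSO.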

Test [10] can be described thus: ATG_GATA_CIS: Attagene CIS-FACTORIAL HepG2 Assay for human GATA Binding Protein (AID 2282944). The following applies: HepG2 GATA cis-element reporter, Attagene multiplex mRNA; actives raise or lower the signal. The essentials: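 Measures endogenous transcription factor-driven reporter mRNA in HepG2 cells transiently carrying cis-regulated constructs. 24 h dosing; RNA via oligo(dT) reverse transcription, PCR, HpaI digestion, capillary electrophoresis; fitted relative to DMSO.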

Test [11] in a line: ATG_ISRE_CIS: Attagene CIS-FACTORIAL HepG2 Assay for human Interferon Regulatory Factor 1 (IRF1) binding to an Interferon-Stimulated Response Element (ISRE) (AID 2282948). The conditions noted are these: HepG2 ISRE cis-reporter (Attagene), mRNA transcription readout; actives raise or lower the signal. The method, boiled down:
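Transfected HepG2 (multiple reporter transcription units, cis elements) dosed 24 h. RNA → oligo(dT) RT → PCR → 6-FAM primer extension → HpaI → CE. DMSO = negative control/baseline.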

Test [12] in a line: ATG_M_32_CIS: Attagene CIS-FACTORIAL HepG2 Assay for M32 Transcription Factor (Internal Marker) (AID 2282949).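 Also: background control marker of the multiplexed CIS panel rather than a real target.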 The following applies: HepG2 Attagene cis-factorial M32 reporter, mRNA; actives raise or lower the signal. The method, boiled down:
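Fluorescent capillary electrophoresis peaks of HpaI-digested, FAM-labelled RT-PCR reporter products give the signal. Source: transiently transfected human liver HepG2 cells, 24 h after chemical dosing; bidirectional fitting against DMSO.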

Test [13] is described as follows: ATG_MRE_CIS: Attagene CIS-FACTORIAL HepG2 Assay for human Metal Responsive Element (MRE) (AID 2282954). The conditions noted are these: HepG2 MRE cis-reporter transcription, Attagene multiplex; actives raise or lower the signal. The method, boiled down:
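Transient MRTU transfection of HepG2 (FuGene 6); 24 h dosing; total RNA → oligo(dT) RT, PCR, 6-FAM primer extension, HpaI cut, CE. Bidirectional fit vs DMSO.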

Test [14] addresses Paired box protein Pax-6 (Homo sapiens) (UniProt P26367). Description: ATG_Pax6_CIS: Attagene CIS-FACTORIAL HepG2 Assay for human Paired Box 6 (PAX6) (AID 2282956). The following applies: HepG2 CIS-FACTORIAL PAX6 reporter transcription, RNA readout; actives raise or lower the signal. The essentials:
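Transient MRTU transfection of HepG2 → compound exposure 24 h → TriZol RNA, oligo(dT) RT → PCR, 6-FAM primer extension, HpaI cut → capillary electrophoresis; activity fitted both directions against DMSO.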

A short description of test [15]: ATG_PXRE_CIS: Attagene CIS-FACTORIAL HepG2 Assay for human Pregnane X Receptor Element (PXRE) (AID 2282957). The following applies: HepG2 Attagene CIS-FACTORIAL PXRE reporter, mRNA; actives raise or lower the signal. The method, boiled down:
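Cis-element reporter mRNA in human hepatoma HepG2 cells is measured 24 h post-dosing by RT-PCR, primer-extension labeling and capillary electrophoresis; gain or loss of signal is fitted relative to DMSO.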

The nature of test [16]: ATG_Sox_CIS: Attagene CIS-FACTORIAL HepG2 Assay for human SRY-box transcription factor (SOX) (AID 2282960). The conditions noted are these: HepG2 Attagene cis-factorial SOX reporter, mRNA; actives raise or lower the signal. The method, boiled down:
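Using transiently transfected HepG2 cells, reporter transcription driven by cis elements was assessed 24 h after dosing. Signal was fluorescence of capillary-separated RT-PCR products, with DMSO defining baseline activity.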

Test [17] in a line: ATG_SREBP_CIS: Attagene CIS-FACTORIAL HepG2 Assay for human Sterol Regulatory Element Binding (SREBP) (AID 2282962). The following applies: HepG2 Attagene cis-factorial SREBP reporter, mRNA; actives raise or lower the signal. The essentials:
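Transfected HepG2 (cis-regulated reporter library, endogenous TFs) → compound 24 h → total RNA → oligo(dT) RT → reporter-specific PCR → FAM primer extension, HpaI cut → CE fluorescence. Fit bidirectional vs DMSO.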

Test [18] can be described thus: ATG_TCF_b_cat_CIS: Attagene CIS-FACTORIAL HepG2 Assay for human T-Cell-Factor with beta-catenin (TCF/b-cat) (AID 2282965). The conditions noted are these: HepG2 TCF/beta-catenin cis-reporter transcription, actives raise or lower the signal. The method, boiled down: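 Measured: reporter mRNA in HepG2 transiently transfected with cis-promoter reporter units, 24 h after chemical addition. Fitting was bidirectional, DMSO as negative control.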

The nature of test [19]: ATG_TAL_CIS: Attagene CIS-FACTORIAL HepG2 Assay for human TAL Basal Promoter (AID 2282966).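 Also: background control endpoint measuring basal TAL promoter reporter mRNA not a specific factor.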 The following applies: HepG2 Attagene cis-factorial TAL promoter reporter; actives raise or lower the signal. The essentials:
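In this cell-based multiplex, HepG2 liver cells bearing cis-promoter reporter constructs are dosed for 24 hours. Total RNA is reverse-transcribed and amplified, labelled fragments are sized by capillary electrophoresis, and signal changes are fitted bidirectionally versus DMSO.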

A short description of test [20]: ATG_TGFb_CIS: Attagene CIS-FACTORIAL HepG2 Assay for human Transforming Growth Factor (TGF) (AID 2282967). The following applies: HepG2 Attagene CIS TGFb reporter, mRNA transcription; actives raise or lower the signal. The method, boiled down:
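After a 24-hour incubation with compound, transfected HepG2 cells were lysed for RNA; reporter cDNA was amplified, fluorescently end-labeled and separated by CE. DMSO served as baseline for bidirectional fits.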

Usually AC50 stands for the concentration giving half of the maximal activity seen.

Sequence of Hepatocyte nuclear factor 3-beta (Homo sapiens) (Q9Y261 whole entry, looked up, the tested form may be a part): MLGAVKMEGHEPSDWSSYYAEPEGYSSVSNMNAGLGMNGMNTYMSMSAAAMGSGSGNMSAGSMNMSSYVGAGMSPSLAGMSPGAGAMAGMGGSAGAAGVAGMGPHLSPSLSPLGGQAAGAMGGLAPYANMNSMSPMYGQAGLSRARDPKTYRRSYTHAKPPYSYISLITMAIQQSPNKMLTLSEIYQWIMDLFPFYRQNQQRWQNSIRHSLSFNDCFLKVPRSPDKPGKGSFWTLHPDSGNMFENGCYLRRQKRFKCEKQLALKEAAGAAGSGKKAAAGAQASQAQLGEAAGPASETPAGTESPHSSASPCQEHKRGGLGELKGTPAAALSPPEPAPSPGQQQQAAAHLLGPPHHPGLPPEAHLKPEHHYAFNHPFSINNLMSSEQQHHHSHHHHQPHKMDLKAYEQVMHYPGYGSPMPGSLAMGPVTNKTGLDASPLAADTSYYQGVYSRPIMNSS
Sequence of Transcription factor E2F1 (Homo sapiens) (Q01094 whole entry, looked up): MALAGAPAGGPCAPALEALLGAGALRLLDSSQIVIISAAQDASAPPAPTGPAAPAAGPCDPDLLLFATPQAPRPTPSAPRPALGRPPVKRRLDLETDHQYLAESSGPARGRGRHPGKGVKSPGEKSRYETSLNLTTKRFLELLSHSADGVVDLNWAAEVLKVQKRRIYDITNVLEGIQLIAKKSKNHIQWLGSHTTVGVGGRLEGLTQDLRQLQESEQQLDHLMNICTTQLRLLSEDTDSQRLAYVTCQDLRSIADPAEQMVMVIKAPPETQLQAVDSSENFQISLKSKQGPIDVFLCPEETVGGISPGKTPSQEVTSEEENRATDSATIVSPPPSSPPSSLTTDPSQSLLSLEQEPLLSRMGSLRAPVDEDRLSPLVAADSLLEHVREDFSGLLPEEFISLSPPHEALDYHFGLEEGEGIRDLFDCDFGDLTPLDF
Sequence of Paired box protein Pax-6 (Homo sapiens) (P26367 whole entry, looked up): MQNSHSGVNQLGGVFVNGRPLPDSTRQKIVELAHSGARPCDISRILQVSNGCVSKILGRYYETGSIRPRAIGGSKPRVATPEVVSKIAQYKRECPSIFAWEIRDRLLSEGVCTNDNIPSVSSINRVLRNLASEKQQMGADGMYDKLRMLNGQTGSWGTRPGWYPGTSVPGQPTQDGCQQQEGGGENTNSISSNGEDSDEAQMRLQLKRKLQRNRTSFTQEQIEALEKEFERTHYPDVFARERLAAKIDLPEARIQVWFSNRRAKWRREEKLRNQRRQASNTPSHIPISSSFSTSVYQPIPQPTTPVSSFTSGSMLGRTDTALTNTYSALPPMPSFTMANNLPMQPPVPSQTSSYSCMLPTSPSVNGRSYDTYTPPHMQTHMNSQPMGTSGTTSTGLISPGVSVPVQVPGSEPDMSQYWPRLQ

As for `O=CNC(N1CCN(C(NC=O)C(Cl)(Cl)Cl)CC1)C(Cl)(Cl)Cl` (stereo not given), the compound was classed as inactive in [1], in test [2], in test [3], in [4], in test [5] and in [6]. The compound was classed as inactive in test [7], in test [8], in test [9], in test [10], in test [11] and in [12]. Moreover, the outcome in [13], in [14], in [16], in test [17], in test [18] and in [19] was inactive. Further, the outcome in test [20] was inactive. Moreover, the AC50 in [15] is 7.22 µM (active).

Take `CSc1nc(N=[N+]=[N-])nc(NC(C)C)n1`: the AC50 in test [1] was 52.8 µM (active); in [15], 27.2 µM (active). Moreover, the result in test [2], in test [3], in [4], in test [5], in test [6] and in [7] was inactive. Also, the outcome in [8], in [9], in test [10], in test [11], in [12] and in test [13] was inactive. Also, the result in [14], in test [16], in test [17], in test [18], in [19] and in test [20] was inactive.

With `Nc1ccc(Cl)c(Cl)c1`, the call in [1], in test [3], in test [4], in test [5], in [6] and in test [7] was inactive. Besides, the compound was called inactive in [8], in [9], in test [10], in test [12], in test [13] and in test [14]. Besides, the compound was called inactive in [15], in test [16], in test [17], in [18], in test [19] and in test [20]. Also, the AC50 in test [2] was 134 µM (active); in test [11], 135 µM (active).

Take `CC(=O)C=Cc1ccccc1`: the AC50 in [1] is 128 µM (active); in [3], 143 µM (active); in test [6] it was 146 µM (active); in [7], 100 µM (active); in [9], 100 µM (active); in [11], 81.1 µM (active). Further, the concentration at half-maximal activity (AC50) in test [14] is 130 µM (active); in [15], 26 µM (active); in test [16], 164 µM (active). The outcome in test [2], in [4], in [5], in test [8], in [10] and in test [12] was inactive. In addition, the result in [13], in test [17], in test [18], in [19] and in test [20] was inactive.
